Screening results (PubChem BioAssay)
LASV entry inh: inhibitors of Lassa virus binding or cell entry | Lassa virus pseudotype entry inhibition, cell reporter | Potency, µM (top dose mostly 37.9 µM), for the others: at the highest dose activity change, negative = inhibition, usual class: inhibitors | 300,000 tested, 1.2% active | AID 540256; calls by dose curve; tested in HEK293 cells; also: potency is read from the fitted curve at half-maximal effect; nearly all actives have a fitted effect of over 50% in size
HCMV antiviral: inhibitors of human cytomegalovirus | HFF cells, HCMV-luciferase reporter, 72 h; hits give low values | activity change, negative = inhibition, % at 57.5 µM | 410,000 tested, 4.5% active | AID 1259415; in the data active = activity change below about -60%; inconclusive = no clear call, values can overlap the other calls; inactive = above about -39%
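Human foreskin fibroblasts infected with luciferase-reporter HCMV at MOI 1 PFU/cell, compounds at two doses. Luciferase measured 72 h post infection; normalized to buffer-only basal and Salinomycin (10uM) controls.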
Pf growth 48h: P. falciparum growth inhibition at 48 hours (one generation); P. falciparum luciferase growth in erythrocytes, 48 h; 310,000 tested, 5.9% active; Potency, µM (highest dose often 28.7 µM), without a hit: at the top dose activity change, negative = inhibition, most hits filed as inhibitors; also: potency is read from the fitted curve at half-maximal effect
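Firefly luciferase activity from engineered P. falciparum reports growth; inhibitors lower the luminescent signal. Cultures contained 2% hematocrit erythrocytes at 0.1% final parasitemia.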
Pf growth 96h: inhibits malaria parasite growth, 96 h; P. falciparum luciferase reporter growth, 96 h; Potency, µM (highest dose often 28.7 µM), for the others: top-dose activity change, negative = inhibition, most hits filed as inhibitors; 320,000 tested, 6.9% active; also: potency is read from the fitted curve at half-maximal effect
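Two parasite generations (96 h, 37 C, 5% CO2) of compound exposure in infected erythrocytes (0.05% parasitemia, 2% hematocrit). Luciferase-reporter P. falciparum; decreased luminescence indicates inhibited growth, aimed at apicoplast-acting delayed death.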
MARV entry inh: blocks Marburg virus binding to or entry into cells | Marburg virus pseudotyped entry inhibition, cell reporter | Potency, µM (highest dose often 37.8 µM), without a hit: at the highest dose activity change, negative = inhibition, usual class: inhibitors | 300,000 tested, 1.8% active | AID 540276; calls by dose curve; tested in HEK293 cells; also: potency is read from the fitted curve at half-maximal effect
HCV inh: inhibitors of hepatitis C virus infection. Huh7.5.1 HCVcc-Cre infection, luciferase reporter, 44 h. 340,000 tested, 3.4% active. Potency, µM (top dose mostly 41.8 µM), for the others: at the top dose activity change, negative = inhibition, usual class: inhibitors; also: potency is read from the fitted curve at half-maximal effect
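Luciferase read-out (15 sec integration) after a 15 min room-temperature substrate step quantifies HCVcc-Cre infection. Cells, 1,000 per well, had compound added 4 h post-plating, then virus at ~0.5 moi, and were cultured 44 h.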
Starred values were filed as active, the others as inactive; ? = inconclusive; nt = no result shown; [ ] = dose if it differs, or a comment. Shown are actives, neighbours in structure and some others; about 14% of the full set was active somewhere. Unless noted, calls follow the shape of the dose curve; as a rule, active = well fitted inhibition curve with a large enough effect; inconclusive = small, poorly fitted or top-dose-only effect, or another doubt; inactive = no such curve, though single readings can be large or run the other way. % is scaled to controls: 0 for no effect and ±100 for the full control effect.

SMILES	LASV entry inh	HCMV antiviral	Pf growth 48h	Pf growth 96h	MARV entry inh	HCV inh
COc1ccc2oc(=O)cc(CN3CCN(c4ccc(F)cc4)CC3)c2c1	-8%[46.1 µM]	-17	nt	nt	?	nt
N#Cc1c(N)n(C2OC(CO)C(O)C2O)c2ncnc(N)c12 (stereo not drawn)	1.8µM*	-99*	nt	nt	0.5µM*	?
COc1ccc(/C=C/C(=O)OCC(=O)c2c(C)[nH]c3ccccc23)cc1OC	0%	1	?	?	15%	0%
CCOC(=O)C1CCN(S(=O)(=O)c2nc3nc(C)cc(C)n3n2)CC1	21%	41	2%	10µM*	6%	5%
COc1cc(NC(=O)c2ccccc2Cl)ccc1NC(=O)c1cccs1	8%	-38	142%	26%	?	-24%
Cc1[nH]c2ccccc2c1N=Nc1ccccc1F	3%[46.1 µM]	-5	14%	5%	?	10µM*
CC(C)(C)C1CCc2onc(C(=O)Nc3sc4c(c3C(N)=O)CCCC4)c2C1 (stereo not drawn)	2%[46.1 µM]	24	nt	nt	-33%[46.1 µM]	nt
COc1ccc(C2c3ccc(O)cc3Oc3ncn(Cc4ccccc4)c(=N)c32)cc1OC (stereo not drawn)	?	-27	12µM*	?	?	-11%
CCCNC(=O)C(=O)Nc1ccc2c(c1)N(S(=O)(=O)c1cccs1)CCC2	?	2	1%	56%	?	?
COc1ccccc1CC(=O)Nc1ccc2[nH]ncc2c1	14%	-16	10µM*	-5%	?	-5%
CN(C)c1ccc(C(=O)/C=C/c2ccccc2)cc1	?	-7	367%	354%	?	-10%
Cc1ccc(NC(=O)Nc2nnc(SCC(=O)N3CCC(C)CC3)s2)cc1	20%[46.1 µM]	-88*	nt	nt	nt	nt
CCN1CCN(c2ccc(NC(=O)c3ccc4c(c3)OCO4)cc2)CC1	19%	99	68%	nt	?	16%
NC[C@@H]1O[C@H](OC2[C@@H](CO)O[C@@H](OC3[C@H](O)[C@H](N)C[C@H](N)[C@H]3OC3O[C@H](CO)[C@@H](O)[C@H](O)[C@@H]3N)[C@H]2O)C(N)[C@H](O)[C@@H]1O (stereo partly drawn)	nt	nt	-13%	0%	nt	nt
CSCCNC(=O)C1(C)CCN1C(=O)c1sccc1C (stereo not drawn)	nt	-26	nt	nt	nt	nt
Cc1c(NS(=O)(=O)c2ccccc2)cc(C(C)C)c(O)c1S(=O)(=O)c1ccc(Cl)cc1	-19%[46.1 µM]	-37	nt	nt	11µM*	nt
CCc1cc2c(=O)c(-c3nc4ccccc4n3C)coc2c(CN2CCCC(C)C2)c1O (stereo not drawn)	-15%	23	?	?	1%	19%
O=c1c2ccccc2nc(-c2ccoc2)n1CCc1ccccc1	?	6	7%	72%	?	?
CC(=O)Nc1nc2ccccc2n1Cc1ccccc1	-13%	-11	?	12µM*	-26%	-4%
CCOC(=O)CN1C(=O)COc2ccc(Cl)cc21	1%	-3	16%	?	23%	16%
COc1ccc(C(=O)NCc2ccccc2OC)cc1	11%	15	?	5.2µM*	21%	-18%
CC1CCC(NC(=O)c2ccc3c(c2)N(Cc2cccc(Cl)c2)C(=O)c2ccccc2S3(=O)=O)CC1 (stereo not drawn)	10%[46.1 µM]	?	nt	nt	nt	nt
Cc1cc(O)c2c(C)c(CC(=O)N3CCCCC3)c(=O)oc2c1	?	1	nt	nt	15%[46.1 µM]	nt
COc1ccc(/C=N/NC(=O)CC#N)cc1Oc1nc(Cl)ncc1F	nt	-19	-18%	19%	nt	-1%
O=C1NC[C@H](CCCCN2CCN(CCc3ccccc3)C(=O)C2=O)N(CCc2ccccc2)C1=O	nt	-12	nt	nt	nt	nt
SMILES	LASV entry inh	HCMV antiviral	Pf growth 48h	Pf growth 96h	MARV entry inh	HCV inh
CCN(CC)CCNC(C(=O)OCCC(C)C)c1ccccc1 (stereo not drawn)	nt	nt	17µM*	13µM*	nt	nt
CCn1c2ccc(F)cc2c2nnc(NN)nc21	-7%	-1	?	3.7µM*	-2%	-3%
Nc1nn(-c2ccccc2)nc1C(=O)OCc1c(F)cccc1Cl	-10%[46.1 µM]	35	nt	nt	3%[46.1 µM]	nt
Cc1ccc2c(CNCc3cccs3)c(C(=O)O)n(Cc3ccc(F)cc3)c2c1	?	-102*	nt	nt	nt	nt
CCc1ccc(-n2nc(C)c3c(C(=O)Nc4cc(C)c(Cl)cc4OC)cc(C)nc32)cc1	23%[46.1 µM]	14	nt	nt	nt	nt
COc1ccc(N2C3=C(C(=O)CC(C)(C)C3)C(c3cnn(C)c3)C3=C2CC(C)(C)CC3=O)cc1	?	-6	7.4µM*	4.1µM*	-11%[46.1 µM]	15%
CNc1ccccc1C(=O)OCC(=O)c1ccc(F)cc1	-2%	-26	159%	77%	?	26%
O=C(Nc1nc(-c2ccccc2)cs1)C1CCCN(S(=O)(=O)c2ccccc2)C1 (stereo not drawn)	10µM*	?	nt	?	8.2µM*	5µM*
CSc1nc(SCC(=O)NCC2CCCO2)c2c3c(sc2n1)CN(C)CC3 (stereo not drawn)	-1%[46.1 µM]	-24	?	?	20%[46.1 µM]	-3%
Cc1nn(Cc2ccc(C(=O)Nc3ccc(C(=O)OC(C)C)cc3)o2)c(C)c1Cl	?	-1	15µM*	20%	?	?
Cc1ccc(S(=O)(=O)c2nc(-c3ccco3)oc2SCc2ccc(F)cc2)cc1	-29%[46.1 µM]	-23	nt	nt	-1%[46.1 µM]	nt
COc1ccc(/C=N/c2oc(C)c(C)c2C#N)c(OC)c1	-20%	?	-9%	12µM*	2%[46.1 µM]	1%
COc1ccc(CCNC(=O)c2cccc(S(=O)(=O)NC(C)c3ccccc3)c2)cc1 (stereo not drawn)	nt	-11	?	-23%	nt	?
O=C(CC1NCCC[C@H]1O)Cn1cnc2cc(Br)c(Cl)cc2c1=O (stereo partly drawn)	nt	nt	0.6µM*	?	nt	nt
CC1=CC(=C2C=CC(=O)C=C2)C=C(C)N1C	nt	36	7.4µM*	1.9µM*	nt	nt
O=C(NCc1ccccc1)C(c1ccco1)N(C(=O)c1csnn1)c1ccccc1 (stereo not drawn)	-12%[46.1 µM]	3	-8%	2%	-15%[46.1 µM]	-1%
O=C(Nc1ccc(F)cc1)Nc1ccc(N2CCCC2)c(S(=O)(=O)Nc2ccccc2Cl)c1	7.3µM*	-100*	9.3µM*	4.7µM*	7.9µM*	6.3µM*
CCOC(=O)Cc1csc(N/N=C\c2ccc(N(C)C)cc2)n1	nt	4	7.4µM*	9.3µM*	nt	-11%
CCC(=O)c1ccc(OCC(O)Cn2cnc3ccccc32)cc1 (stereo not drawn)	8%	53	-35%	1.9µM*	10%	?
CCc1ccccc1N1CC(c2nc3ccccc3n2CC(C)C)CC1=O (stereo not drawn)	?	9	nt	nt	-31%[46.1 µM]	nt
